# Test results published in PubChem BioAssay (NCATS).
# Results filed as inconclusive are left out. Where a call stands in place of a potency, no number is given. The source made the active and inactive calls. The call rests on the fitted dose curve; in most records, active means well fitted inhibition curve with a large enough effect; inconclusive means small, poorly fitted or top-dose-only effect; inactive means flat fitted curve, though single readings scatter.
# Molecular target: Calcium and integrin-binding protein 1 (Homo sapiens) (UniProt Q99828)
# Sequence (Q99828 whole entry, looked up): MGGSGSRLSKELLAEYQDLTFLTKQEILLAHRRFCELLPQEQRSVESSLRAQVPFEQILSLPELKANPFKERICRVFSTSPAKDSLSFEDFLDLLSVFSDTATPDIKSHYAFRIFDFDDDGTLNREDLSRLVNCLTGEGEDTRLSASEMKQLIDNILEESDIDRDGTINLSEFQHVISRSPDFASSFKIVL
# Test: Primary qHTS for Identification of Calcium Integrin Binding Protein 1 (CIB1) Competitor (AID 1508620);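 further: GST tagged CIB1 binding a fluorescein labelled alphaIIb integrin peptide tracer; top concentration of the series differs between compounds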
# In short: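 CIB1-GST (1 uM final) and compound incubated 15 min at room temperature before adding FITC-alphaIIb peptide tracer (100 nM final). Competition for binding read by fluorescence polarization (ex 480, em 540) after another 15 min at room temperature.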
row,SMILES,Potency
1,Cc1ccc(N2CCC(CNc3nc(-c4ccccc4C(C)C)ncc3F)CC2)cn1,inactive
2,O=C(/C=C/c1ccccc1Cl)Nc1cccc([S+](=O)([O-])Nc2ccccc2F)c1,inactive
3,COc1cc(O)c([C@H](CC(=O)N2CC(C)CC(C)C2)c2ccc3c(c2)OCO3)c(OC)c1 (stereo not given in full),inactive
4,CNc1sc(-c2cccc3ccccc23)nc1C(=O)OC,inactive
5,O=C(Nc1ccc2ccccc2c1)Nc1cccc(-c2ccncc2)n1,inactive
6,O=C1Nc2ccccc2C1Cc1cc(Cl)c(O)c(Cl)c1 (stereo not given),inactive
7,O=C1Nc2ccc(Cl)cc2/C1=C\c1cc(Cl)c(O)c(Cl)c1,inactive
8,N#Cc1nc(Nc2cccc(Cl)c2)c2ncn(C3CCCC3)c2n1,inactive
9,CCn1cnc2c(Nc3cccc(Cl)c3)nc(C#N)nc21,inactive
10,Cn1nnnc1Sc1ncnc2scc(-c3cc4ccccc4o3)c12,inactive
11,FC(F)(F)c1cccc(N2CCN(C(=S)Nc3nccc4ccccc34)CC2)c1,inactive
12,O=C1CCCC2=C1C(c1cccc(F)c1)N=C(Nc1nc3ccccc3o1)N2 (stereo not given),inactive
13,O=C(Nc1cc(C(F)(F)F)ccc1Cl)[C@H](O)CCc1ccccc1,inactive
14,FC(F)(F)c1ccccc1-c1nc(NCC23CC4CC(CC(C4)C2)C3)c2ccccc2n1,inactive
15,COc1cccc(OC2=NS(=O)(=O)c3ccccc32)c1,inactive
16,COc1ccc(C2=Nn3c(nnc3-c3ccccc3OC)SC2)cc1O[C@H]1CCOC1,inactive
17,Cc1nc(CNc2ncnc3ccc(-c4sc(C)nc4C)cc23)cs1,inactive
18,Cc1cc(C)n2ncc(C(=O)Nc3ccc(S(C)(=O)=O)cc3)c2n1,inactive
19,CC(C)(C)n1cnc2cc(C(=O)N3CCCCC3)ccc21,inactive
20,NC(=O)c1cccc(-c2noc(-c3ccccc3F)n2)c1,inactive
21,O=C1OC(c2ccccc2)(c2ccccc2)N2CCN(C(=O)NCc3ccc(F)cc3)CC12 (stereo not given),inactive
22,Cc1ccc(OCCn2c(CCNC(=O)c3cccc(Br)c3)nc3ccccc32)cc1,inactive
23,C#CCOc1cc(C2=Nn3c(nnc3-c3ccc(OCC(C)=O)cc3)SC2)ccc1OC,inactive
24,COc1ccc(C2Nc3ccccc3C(=O)N2Cc2ccco2)cc1COc1c(C)cccc1C (stereo not given),inactive

row,SMILES,Potency
1,CN(C(=O)Nc1ccc2ccccc2c1)c1nnc(-c2ccncc2)s1,inactive
2,O=C(c1cccs1)c1nonc1C(=O)c1cccs1,inactive
3,COc1ccc(C2=Nn3c(nnc3-c3ccccc3OC)SC2)cc1OCC1CC1,inactive
4,O=c1c2ccccc2nc2sc(Nc3cccc(Cl)c3)nn12,inactive
5,O=C(NCCCCc1ccccc1)C1CCN(c2nc(-c3ccc(Br)cc3)cs2)CC1,inactive
6,COc1ccc(-c2nnc3n2N=C(c2ccc(OC)cc2OC)CS3)cc1,inactive
7,O=C(NCCc1nc2ccccc2n1CCOc1ccc(C(F)(F)F)cc1)C1CCCCC1,inactive
8,O=C(O)c1cccc(S(=O)(=O)N2CCN(S(=O)(=O)c3ccc4c(c3)OCCO4)CC2)c1,inactive
9,FC(F)(F)c1cc(-c2ccc(CNc3nc(-c4ccccc4C(F)(F)F)nc4ccccc34)cc2)ccc1Cl,inactive
10,O=c1c2[nH]c3ccsc3c2cnn1Cc1ccccc1F,inactive
11,COc1ccc(C2Nc3ccccc3C(=O)N2Cc2ccc(C(C)(C)C)cc2)cc1COc1ccc(NC(C)=O)cc1 (stereo not given),inactive
12,CC(=O)Nc1sc2c(c1C#N)CCN(C(C)C)C2,inactive
13,Cc1cc(NC(=O)Nc2nnc(-c3cccnc3)s2)ccc1F,inactive
14,COc1ccc(-c2ccc(=O)n(CC(=O)NCCc3ccccc3)n2)cc1,inactive
15,O=S(=O)(Nc1cccc2cccnc12)c1ccc(Br)cc1,inactive
16,Cc1ccc(NS(=O)(=O)c2cc3c(cc2N(C)C)NC(=O)CC3)cc1C,inactive
17,Cc1cc2c(s1)c1cnn(Cc3c(F)ccc(F)c3F)c(=O)c1n2C,inactive
18,Cn1c2cc(C#N)sc2c2cnn(Cc3ccc(F)cc3)c(=O)c21,inactive
19,CC(=O)Nc1ccccc1OC1=N[S+](=O)([O-])c2ccccc21,inactive
20,Cc1ccc(-c2cnn(CC(=O)N(C)C(C)c3ccco3)c(=O)c2)cc1 (stereo not given),inactive
21,O=S(=O)(c1ccccc1)N1CCN(c2nc(C3CC3)nc3ccccc23)CC1,inactive
22,COc1cc(F)c(S(=O)(=O)N2CCN(S(=O)(=O)c3ccc(NC(C)=O)cc3)CC2)c(F)c1,inactive
23,Cc1ccnc(NC(=S)N2CC3CN(c4ncc(C(F)(F)F)cc4Cl)CC3C2)c1 (stereo not given),inactive
24,O=C(OCC#CCSc1nnc(-c2cccc3ccccc23)o1)c1cccc2[nH]ccc12,inactive

row,SMILES,Potency
1,Cc1ccc(NS(=O)(=O)c2cc3c(cc2N2CCCCC2)NC(=O)CC3)cc1C,inactive
2,COc1ccc(C2NC(=O)c3ccccc3N2)cc1COc1c(C)cc(NC(C)=O)cc1C (stereo not given),inactive
3,Cc1cc(NC(=O)Nc2nnc(C3CCCCC3)s2)ccc1F,inactive
4,COc1cccc(CNc2ccc(S(=O)(=O)Nc3cc(C)on3)cc2)c1O,inactive
5,FC(F)(F)c1ccccc1-c1nc(NCc2ccc(-c3cccnc3)cc2)c2ccccc2n1,inactive
6,CC(=O)N1CCN(c2ccc(NCc3ccc(Br)o3)cc2)CC1,inactive
7,Cc1ccc(-c2ccc(=O)n(CC(=O)N(C)C(C)C(C)C)n2)cc1 (stereo not given),inactive
8,COc1ccc(C2Nc3ccccc3C(=O)N2C2CCCC2)cc1COc1ccc(NC(C)=O)cc1 (stereo not given),inactive
9,N#Cc1cccnc1SC1=NS(=O)(=O)c2ccccc21,inactive
10,COc1ccc(-c2nnc3n2N=C(c2c(OC)cccc2OC)CS3)cc1OC,inactive
11,COc1ccc(S(=O)(=O)N2CCN(S(=O)(=O)c3c(F)cccc3F)CC2)cc1,inactive
12,CN(C)c1ccc(-c2csc(N3CCC(C(N)=O)CC3)n2)cc1,inactive
13,Cc1ccc2nsnc2c1S(=O)(=O)Nc1cccc2cccnc12,inactive
14,Cc1cnc(-c2ccccc2N(C)C)nc1NCc1ccc(-c2cccnc2)cc1,inactive
15,O=C(/C=C/c1cccnc1)Nc1cccc([S+](=O)([O-])Nc2ccccc2F)c1,inactive
16,O=C1N/C(=C\c2ccco2)C(=O)N1Cc1ccc(F)cc1,inactive
17,CC(=O)Nc1sc2c(c1-c1ccc3c(c1)OCCCO3)CCNC2,inactive
18,COc1ccc(C2=Nn3c(nnc3-c3cc(OC)ccc3OC)SC2)c(OC)c1,inactive
19,Cc1ccc(OCCn2c(CCNC(=O)/C=C/c3cccc(Br)c3)nc3ccccc32)cc1,inactive
20,[O-][n+]1onc(-c2ccccc2)c1/C=N/O,inactive
21,CN(CC(F)(F)F)c1nc(NCc2ccc(-c3cccnc3)cc2)c2ccccc2n1,inactive
22,O=C1CCCC2=C1C(c1cccnc1Cl)N=C(Nc1nc3ccccc3o1)N2 (stereo not given),inactive
23,CC(=O)N1CCN(c2nc(-c3ccc(Br)cc3)cs2)CC1,inactive
24,N#Cc1nc(Nc2cc(F)cc(F)c2)c2ncn(CCCO)c2n1,inactive

row,SMILES,Potency
1,C=CCNc1oc(-c2cccc(Br)c2)nc1C#N,inactive
2,O=C1CCCC2=C1C(c1[nH]ncc1Cl)N=C(Nc1nc3cc([S+](=O)([O-])N4CCCC4)ccc3o1)N2 (stereo not given),inactive
3,Cn1nnnc1Sc1ncnc2scc(-c3cccc4ccccc34)c12,inactive
4,CCOc1ccccc1-c1nnc2n1N=C(c1ccc(OC)cc1)CS2,inactive
5,COc1cc(OC)cc(C2=Nn3c(nnc3-c3ccccc3OC)SC2)c1,inactive
6,CN1CCCC1CCNc1ncnc2ccc(-c3ccc4c(c3)OCO4)cc12 (stereo not given),inactive
7,Cc1cnc(-c2ccccc2OC(C)C)nc1NCc1ccc(-n2ccnn2)cc1,inactive
8,COC(=O)c1ccccc1NC(=O)c1ccc(F)cc1F,inactive
9,CCC(=O)C1CCCN(C(=O)CC(c2ccc3c(c2)OCO3)c2c(O)cc(OC)cc2OC)C1 (stereo not given),inactive
10,COc1ccc(C2Nc3ccccc3C(=O)N2Cc2ccco2)cc1COc1c(C(C)C)cccc1C(C)C (stereo not given),inactive
11,O=C1CCCC2=C1C(c1ccccc1)N=C(Nc1nc3ccccc3o1)N2 (stereo not given),inactive
12,Cc1ccc(NS(=O)(=O)c2cc3c(cc2Cl)NC(=O)CO3)cc1C,inactive
13,COc1ccc(C2Nc3ccccc3C(=O)N2Cc2ccccc2OC)cc1COc1ccc(NC(C)=O)cc1 (stereo not given),inactive
14,CC(C)COc1ccc(-c2csc(N3CCC(C(N)=O)CC3)n2)cc1,inactive
15,NC(=O)C1CCN(c2nc(-c3ccc(-c4ccccc4)cc3)cs2)CC1,inactive
16,Cc1cc2c(s1)c1cnn(Cc3ccc(Cl)cc3)c(=O)c1n2C,inactive
17,Cc1cc2c(s1)c1cnn(Cc3cccc(C)c3F)c(=O)c1n2C,inactive
18,Cn1nnnc1Sc1ncnc2scc(-c3cccc(Br)c3)c12,inactive
19,O=C1CCc2cc(S(=O)(=O)Nc3cc(F)cc(Cl)c3)c(F)cc2N1,inactive
20,c1cncc(-c2ccc(CNc3nc(-n4ccnc4)nc4ccccc34)cc2)c1,inactive
21,Cc1ccc(OCCn2c(CCNC(=O)c3ccccn3)nc3ccccc32)cc1,inactive
22,CC(=O)Nc1ccc(S(=O)(=O)N2CCN(S(=O)(=O)c3c(F)cccc3F)CC2)cc1,inactive
23,O=C(Cc1nnc(CNC(=O)c2ccccc2)s1)Nc1ccc(C(F)(F)F)cc1Cl,inactive
24,Cc1cc(C)nc(NC(=S)N2CCN(c3ccc4cn(C)nc4c3)CC2)c1,inactive

row,SMILES,Potency
1,COc1cccc(NC(=S)N2CCN(c3ccc(Cl)cc3Cl)CC2)n1,inactive
2,O=C(Nc1ccccc1)C1CCN(c2nc(-c3ccc(Br)cc3)cs2)CC1,inactive
3,CCOc1ccc(NC(=O)NCC2CCCN2c2ccc(OC)cc2)cc1 (stereo not given),inactive
4,COc1cc(OC)cc(N2CCN(C(=S)Nc3cc(C)cc(C)n3)CC2)c1,inactive
5,O=C(NCc1cccnc1)C1CCN(S(=O)(=O)c2cccs2)CC1,inactive
6,Cc1cc(C)nc(NC(=S)N2CCN(c3ccc4ncccc4c3[N+](=O)[O-])CC2)c1,inactive
7,FC(F)(F)c1ccccc1-c1nc(NCc2ccc(-c3ccc4ccccc4c3)cc2)c2ccccc2n1,inactive
8,N#Cc1nc(Nc2ccc(Br)cc2)nc(NC2CCCC2)n1,inactive
9,O=C(OCC#CCSc1nnc(-c2cccc3ccccc23)o1)c1cccc(F)c1,inactive
10,Cc1ccccc1-c1nnc(NC(=O)Nc2ccc3ccccc3c2)s1,inactive
11,Brc1ccc(-c2csc(N3CCNCC3)n2)cc1,inactive
12,c1csc(CNc2ncnc3ccc(-c4ccc5c(c4)OCO5)cc23)n1,inactive
13,Nc1cc(NC(=O)Nc2nnc(-c3ccncc3)s2)ccc1Cl,inactive
14,O=[S+]([O-])(Nc1nccs1)c1ccc(NCc2ccc(Cl)c(Cl)c2)cc1,inactive
15,Cc1cc(N[S+](=O)([O-])c2cc3c(cc2Cl)CCC(=O)N3)ccc1Br,inactive
16,c1ccc(CNCc2nnc(-c3cc4ccccc4[nH]3)o2)cc1,inactive
17,c1ccc(OCc2nnc3ccc(-c4ccccc4)nn23)cc1,inactive
18,COc1ccc(-c2c(NC(C)=O)sc3c2CCNC3)cc1,inactive
19,Brc1ccc(-c2ccc(C3Nc4cccc5cccc(c45)N3)o2)cc1,inactive
20,Cc1cc(-c2nnc3n2CCCCC3)c(C)n1-c1ccc(C(F)(F)F)cc1,inactive
21,CC(=O)Nc1ccc(S(=O)(=O)Nc2cccc3cccnc23)cc1,inactive
22,COc1ccc(Cn2c(C)nnc2-c2cnn(C)c2N)cc1OC,inactive
23,CCOC(=O)c1ccc(-n2cccc2/C=C2\NC(=O)NC2=O)cc1,inactive
24,Cc1cc2c(s1)c1cnn(Cc3ccc(OC(F)F)cc3)c(=O)c1n2C,inactive
